Source: PubChem BioAssay AID1159580 (chemical genetic matrix, 2015)
Several values for one entry are separate records, joined by “and”; a condition that tells them apart may be missing. Equal entries are not always repeated. Among all 5,500 compounds or so, about 2,000 (36%) were called active. About 18% were inconclusive and are not listed. Rule as the data show it: active = normalized growth mostly below about 0.91 (no sharp cut-off); inconclusive = no clear call, values can overlap the other calls; inactive = mostly above about 0.92. This is one part of the list.

Assay: chemical genetic growth profiling, strain panel (AID 1159580);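 also: tested at 20 µM; growth read once vehicle control cultures reached saturation at 30 °C; 1 = growth at the plate median or of vehicle wells; lower values mean less growth of the strain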
Details: S. cerevisiae deletion strains, growth OD

Measured: normalized growth

NCC1CCC(C(=O)O)CC1 (stereo not drawn)
inactive: locus YAL021C, strain ccr4, active compounds read low 1 | locus YAL026C, strain drs2, active compounds read low 0.998 | locus YAL030W, strain snc1, active compounds read low 1 | locus YBL061C, strain skt5, active compounds read low 0.979 | locus YBR009C, strain hhf1, active compounds read low 0.992 | locus YBR021W, strain FUR4, active compounds read low 0.988 | locus YBR023C, strain chs3, active compounds read low 0.992 | locus YBR171W, strain sec66, active compounds read low 0.986 | locus YBR229C, strain ROT2, active compounds read low 1 | locus YBR231C, strain swc5, active compounds read low 0.988 | locus YBR279W, strain paf1, active compounds read low 1.01 | locus YCL011C, strain gbp2, active compounds read low 1 | locus YCL016C, strain dcc1, active compounds read low 0.993 | locus YCL029C, strain bik1, active compounds read low 0.982 | locus YCL061C, strain MRC1, active compounds read low 0.999 | locus YCL069W, strain vba3, active compounds read low 0.991 | locus YCR088W, strain abp1, active compounds read low 0.989 | locus YDL005C, strain med2, active compounds read low 0.974 | locus YDL035C, strain GPR1, active compounds read low 0.985 | locus YDL040C, strain nat1, active compounds read low 0.972 | locus YDL074C, strain BRE1, active compounds read low 1.04 | locus YDL101C, strain DUN1, active compounds read low 0.996 | locus YDL134C, strain PPH21, active compounds read low 0.985 | locus YDL185W, strain tfp1, active compounds read low 0.965 | locus YDL192W, strain arf1, active compounds read low 0.994 | locus YDR001C, strain nth1, active compounds read low 0.987 | locus YDR069C, strain doa4, active compounds read low 0.984 | locus YDR101C, strain arx1, active compounds read low 1 | locus YDR137W, strain rgp1, active compounds read low 1 | locus YDR150W, strain NUM1, active compounds read low 0.986 | locus YDR159W, strain sac3, active compounds read low 0.974 | locus YDR162C, strain NBP2, active compounds read low 0.973 | locus YDR195W, strain ref2 0.956 | locus YDR297W, strain sur2, active compounds read low 0.973 | locus YDR318W, strain mcm21, active compounds read low 0.978 | locus YDR334W, strain swr1, active compounds read low 1.01 | locus YDR335W, strain msn5, active compounds read low 1 | locus YDR388W, active compounds read low 0.999 | locus YDR392W, strain spt3, active compounds read low 1 | locus YDR502C, strain sam2, active compounds read low 0.996 | locus YEL003W, strain gim4, active compounds read low 0.995 | locus YEL037C, strain rad23, active compounds read low 0.991 | locus YEL061C, strain CIN8 (second series), active compounds read low 1 | locus YEL061C, strain CIN8, active compounds read low 1 | locus YER015W, strain faa2, active compounds read low 0.987 | locus YER016W, strain bim1, active compounds read low 0.971 | locus YER110C, active compounds read low 0.988 | locus YER111C, strain swi4, active compounds read low 0.978 | locus YER155C, strain BEM2 (second series), active compounds read low 0.974 | locus YER155C, strain BEM2, active compounds read low 0.995 | locus YER167W, strain BCK2, active compounds read low 0.997 | locus YFR010W, strain ubp6, active compounds read low 0.99 | locus YGL078C, strain dbp3, active compounds read low 0.998 | locus YGL086W, strain mad1, active compounds read low 1 | locus YGL173C, strain kem1, active compounds read low 0.974 | locus YGL227W, strain vid30, active compounds read low 0.998 | locus YGL240W, strain doc1, active compounds read low 0.999 | locus YGL248W, strain PDE1, active compounds read low 1.01 | locus YGL253W, strain hxk2, active compounds read low 0.977 | locus YGR078C, strain PAC10, active compounds read low 1.04 | locus YGR135W, strain pre9, active compounds read low 0.96 | locus YGR252W, strain gcn5, active compounds read low 1.02 | locus YHR013C, strain ard1, active compounds read low 0.979 | locus YHR027C, strain rpn1, active compounds read low 0.996 | locus YHR030C, strain SLT2, active compounds read low 0.98 and 1.04 | locus YHR079C, strain IRE1 (second series), active compounds read low 0.985 | locus YHR079C, strain IRE1, active compounds read low 1.06 | locus YHR094C, strain hxt1, active compounds read low 0.999 | locus YHR129C, strain ARP1, active compounds read low 0.986 | locus YHR142W, strain chs7, active compounds read low 0.994 | locus YHR200W, strain rpn10, active compounds read low 0.973 | locus YIL066C, strain RNR3, active compounds read low 1 | locus YIL073C, strain SPO22, active compounds read low 0.909 | locus YIL125W, strain kgd1, active compounds read low 0.995 | locus YIR030C, strain dcg1, active compounds read low 0.987 | locus YJL092W, strain hpr5, active compounds read low 0.986 | locus YJL095W, strain BCK1 (second series), active compounds read low 0.986 | locus YJL095W, strain BCK1, active compounds read low 1.04 and 1.01 | locus YJL115W, strain asf1, active compounds read low 0.98 | locus YJL129C, strain trk1, active compounds read low 0.997 | locus YJL134W, strain LCB3, active compounds read low 0.997 | locus YJL154C, strain vps35, active compounds read low 0.988 | locus YJL164C, strain tpk1, active compounds read low 0.985 | locus YJL166W, strain qcr8, active compounds read low 0.983 | locus YJL168C, strain set2, active compounds read low 0.999 | locus YJL187C, strain SWE1 (second series), active compounds read low 1.02 | locus YJR043C, strain POL32, active compounds read low 1 | locus YJR066W, strain TOR1, active compounds read low 0.98
